This note sets out measurements from PubChem BioAssay (Tox21).

Several values for one entry are separate records, joined by “and”; a condition that tells them apart may be missing. Equal entries are not always repeated. Inconclusive results are not listed. Where a structure was tested more than once in an assay, its records may differ in their call. Activity calls are given as the source filed them. Unless noted, calls come from the whole dose curve.

A short description of test [1]: Nuclear factor erythroid 2-related factor 2/antioxidant responsive element (Nrf2/ARE) small molecule agonists: qHTS cell viability counter screen in human keratinocytes (AID 1919968; active = well fitted curve in the direction sought with a large enough effect in the repeat runs; an effect the other way counts as inactive or inconclusive; note: nearly all actives have a fitted effect of over 55% in size). In a few lines:
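Stably transfected HaCaT (KeratinoSens), 1,500/well. Test agents in DMSO were applied for 23 h, 37 C/5% CO2. CellTiter-Fluor was incubated 1 h before the fluorescence read.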

A short description of test [2]: Nuclear factor erythroid 2-related factor 2/antioxidant responsive element (Nrf2/ARE) small molecule agonists: luciferase reporter gene qHTS assay in human keratinocytes (AID 1919969). Note: nearly all actives have a fitted effect of over 35% in size. Note: potency is the fitted concentration of half-maximal effect.
The target of test [3] is Gonadotropin-releasing hormone receptor (Homo sapiens) (UniProt P30968). The experiment in a line: Human gonadotropin-releasing hormone receptor (GnRHR) small molecule agonists, calcium flux assay in GnRHR-HEK293 cells (AID 1920063). Note: nearly all actives have a fitted effect of over 35% in size. In a few lines:
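Stable human GnRHR HEK293 line. 18 h plating, then calcium dye for 1 h at 37 C. Agonist-mode compound addition from DMSO stocks; fluorescence monitored 3 min.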

Test [4] has as its target KiSS-1 receptor (Homo sapiens) (UniProt Q969F8). The experiment in a line: Human kisspeptin (KISS1R) small molecule agonists, calcium flux assay in KISS1R-HEK293 cells (AID 1920064; active = well fitted curve in the direction sought with a large enough effect in the repeat runs; an effect the other way counts as inactive or inconclusive). The method, boiled down: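 After overnight (18 h) culture at 37 C/5% CO2, human KISS1R-HEK293 cells received calcium dye for 1 h, then test compound; emission at 540 nm (excitation 480 nm) was tracked for 3 min.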

The nature of test [5]: G protein-coupled receptor (GPCR) small molecule agonists, calcium flux assay: HEK293 wild type cell line counter screen (AID 1920065). The method, boiled down:
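Following 18 h incubation at 37 C/5% CO2, plates got calcium dye for 1 h; compounds, ATP or DMSO were then pinned in and fluorescence followed kinetically (480/540 nm).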

A short description of test [6]: p53 small molecule agonists, cell-based qHTS assay with human liver microsomes (AID 1963577). Note: potency is the fitted concentration of half-maximal effect. In a few lines: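 Compounds act here after metabolic activation: human liver microsomes and NADPH, both at 0.5 mg/mL final, were co-added to p53RE-bla cells. Incubation ran 16 h at 37 C, followed by LiveBLAzer detection.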
The nature of test [7]: p53 small molecule agonists, cell-based qHTS assay with rat liver microsomes (AID 1963578). In a few lines: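 Read-out is beta-lactamase reporter fluorescence (LiveBLAzer, 2 h, room temperature, dark) in p53RE-bla cells treated 16 h at 37 C with compound, rat liver microsomes and NADPH, both 0.5 mg/mL final.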
Test [8] can be described thus: p53 small molecule agonists, cell-based qHTS assay with rat liver microsomes: qHTS cell viability counter screen (AID 1963580). Note: nearly all actives have a fitted effect of over 45% in size. The method, boiled down: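 Luminescent ATP readout (CellTiter-Glo, 30 min at room temperature) reports viability of p53RE-bla HCT-116 cells after 16 h at 37 C with test compounds under metabolic activation by rat liver microsomes and NADPH at 0.5 mg/mL final each.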

A short description of test [9]: p53 small molecule agonists, cell-based qHTS assay: qHTS cell viability counter screen (AID 1963581). Note: nearly all actives have a fitted effect of over 45% in size. In a few lines:
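qHTS counter screen: 16 h compound exposure at 37 C of p53RE-bla HCT-116 cells (4,000 per well, seeded 5 h prior), cell viability by ATP luminescence.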

Test [10] can be described thus: p53 small molecule agonists, cell-based qHTS assay (AID 1963582; active = well fitted activation curve with a large enough effect in the signal ratio in the repeat runs, not every such curve was filed as active; the % refers to the signal ratio). The method, boiled down: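 Measured: fluorescence from cleaved LiveBLAzer substrate. System: p53RE-bla cells, 16 h compound treatment at 37 C, 2 h substrate step at room temperature.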
The target in test [11] is 5-hydroxytryptamine receptor 2A (Homo sapiens) (UniProt P28223). As to the kind of experiment: 5-hydroxytryptamine receptor 2A (HTR2A) small molecule antagonists, cell-based qHTS assay (AID 1963586). Note: nearly all actives have a fitted effect of over 45% in size. The method, boiled down: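 CHO cells stably expressing human HTR2A were plated for 18 h at 37 C, then loaded with calcium dye for 1 h. Compounds were preincubated 5 min at room temperature before DOI (4 nM solution) was added. Kinetic fluorescence was read for 3 min.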

For test [12] the target is unchanged. As to the kind of experiment: 5-hydroxytryptamine receptor 2A (HTR2A) small molecule agonists, cell-based qHTS assay (AID 1963587). Note: nearly all actives have a fitted effect of over 30% in size. The method, boiled down: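 HTR2A-CHO cells, plated 18 h at 37 C/5% CO2, dye-loaded 1 h at 37 C; compounds in DMSO added by pin tool (agonist mode). Intracellular calcium flux read as kinetic fluorescence on FDSS over 2 min at 1 s intervals.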

The target of test [13] is Muscarinic acetylcholine receptor M1 (Homo sapiens) (UniProt P11229). As to the kind of experiment: Cholinergic receptor muscarinic 1 (CHRM1) small molecule antagonists, cell-based qHTS assay (AID 1963588). Note: nearly all actives have a fitted effect of over 40% in size. In a few lines: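 Compounds were tested at 15 concentrations in three independent runs. Dye-loaded CHRM1-CHO cells were exposed 5 min at room temperature before stimulation by acetylcholine added at 50nM. Intracellular calcium was read kinetically on FDSS for 3 min.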

The target is the same in test [14]. As to the kind of experiment: Cholinergic receptor muscarinic 1 (CHRM1) small molecule agonists, cell-based qHTS assay (AID 1963589). Note: nearly all actives have a fitted effect of over 35% in size. The method, boiled down:
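Kinetic fluorescence (1 s intervals) of calcium-sensitive dye in human M1 CHO cells after compound addition; cells pre-incubated 18 h at 37 C/5% CO2 and dye-loaded 1 h.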

Test [15] can be described thus: cAMP Responsive Elements (CRE) small molecule agonists, cell-based qHTS assay (AID 1963590). The method, boiled down:
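Test agents in DMSO were incubated 3 h at 37 C/5% CO2 with CRE-bla HEK 293T cells seeded 18 h earlier; LiveBLAzer B/G FRET substrate was added and read after 2 h at room temperature.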

Test [16] in a line: cAMP Responsive Elements (CRE) small molecule antagonists, cell-based qHTS assay (AID 1963591; active = well fitted inhibition curve with a large enough effect in the signal ratio in the repeat runs, not every such curve was filed as active; the % refers to the signal ratio). In a few lines: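 Reporter line CRE-bla HEK 293T in dialyzed-FBS DMEM; cells preincubated 18 h, treated 3 h with compound plus NKH477 (0.25 uM final); LiveBLAzer FRET, 2 h RT.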
The target in test [17] is Beta-2 adrenergic receptor (Homo sapiens) (UniProt P07550). The experiment in a line: Adrenergic beta2 receptor (ADRB2) small molecule antagonists, cell-based qHTS assay (AID 1963592). Note: series mostly up to about 92 µM; nearly all actives have a fitted effect of over 50% in size. In a few lines:
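Assay format: CHO-ADRB2 cells, 18-20hr seeding at 37C/5% CO2, then compound plus 1nM isoproterenol agonist mix for 0.5hr RT. Homogeneous time-resolved fluorescence cAMP detection after 1hr, expressed as 665/615 nm ratio.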

The target in test [18] is D(2) dopamine receptor (Homo sapiens) (UniProt P14416). The experiment in a line: Dopamine D2 receptor (DRD2) small molecule agonists, cell-based qHTS assay (AID 1963594). Note: nearly all actives have a fitted effect of over 35% in size. The method, boiled down:
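HEK293 cells stably expressing DRD2 were cultured 24 h at 37 C, then given Ro20-1724 (0.1 mM final) and compounds for 10 min at room temperature. NKH477 (200nM) was then added for 30 min. cAMP was read by HTRF.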

The target is the same in test [19]. As to the kind of experiment: Dopamine D2 receptor (DRD2) small molecule antagonists, cell-based qHTS assay (AID 1963595; active = well fitted inhibition curve with a large enough effect in the signal ratio in the repeat runs, with a control signal flat; the % refers to the signal ratio). In a few lines:
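HTRF cAMP read-out at 665 and 620 nm emission (340 nm excitation). Antagonist mode: compounds were tested against 12 nM quinpirole in DRD2-HEK293 cells, with 200 nM NKH477 raising cAMP and 0.1 mM Ro20-1724 blocking its breakdown.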

Test [20] can be described thus: p53 small molecule agonists, cell-based qHTS assay with human liver microsomes: qHTS cell viability counter screen (AID 1963579). Note: nearly all actives have a fitted effect of over 45% in size. In a few lines: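 Cells carrying the p53 response-element beta-lactamase reporter are treated for 16 h at 37 C with test compounds in the presence of human liver microsomes and NADPH (both 0.5 mg/mL final); ATP-based CellTiter-Glo luminescence then reports viability.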

Sequence of 5-hydroxytryptamine receptor 2A (Homo sapiens) (P28223 whole entry, looked up): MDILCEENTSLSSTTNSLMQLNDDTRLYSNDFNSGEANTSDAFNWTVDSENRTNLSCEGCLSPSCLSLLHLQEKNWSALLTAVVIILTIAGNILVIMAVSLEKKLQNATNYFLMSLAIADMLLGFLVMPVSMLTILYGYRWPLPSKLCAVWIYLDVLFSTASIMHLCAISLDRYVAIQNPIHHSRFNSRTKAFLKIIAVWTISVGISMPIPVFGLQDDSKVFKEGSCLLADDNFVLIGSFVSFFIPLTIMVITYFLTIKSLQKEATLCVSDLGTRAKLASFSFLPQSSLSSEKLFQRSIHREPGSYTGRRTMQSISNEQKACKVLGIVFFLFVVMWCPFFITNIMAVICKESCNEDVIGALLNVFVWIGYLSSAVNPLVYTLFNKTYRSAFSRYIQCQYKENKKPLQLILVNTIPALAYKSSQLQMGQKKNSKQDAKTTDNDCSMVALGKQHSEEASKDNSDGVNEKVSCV
Sequence of D(2) dopamine receptor (Homo sapiens) (P14416 whole entry, looked up): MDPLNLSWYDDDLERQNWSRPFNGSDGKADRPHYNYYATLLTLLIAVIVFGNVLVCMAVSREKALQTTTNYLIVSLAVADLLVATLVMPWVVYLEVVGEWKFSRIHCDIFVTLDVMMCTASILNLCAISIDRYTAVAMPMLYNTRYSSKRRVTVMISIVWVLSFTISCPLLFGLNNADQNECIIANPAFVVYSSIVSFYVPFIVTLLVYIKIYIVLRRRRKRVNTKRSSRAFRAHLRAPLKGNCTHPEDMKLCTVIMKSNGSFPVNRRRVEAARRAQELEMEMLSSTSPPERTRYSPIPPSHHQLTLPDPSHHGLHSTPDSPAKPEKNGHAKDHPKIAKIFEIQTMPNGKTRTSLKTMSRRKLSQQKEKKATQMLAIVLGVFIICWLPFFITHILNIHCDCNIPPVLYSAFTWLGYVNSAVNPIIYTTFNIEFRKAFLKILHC
Sequence of KiSS-1 receptor (Homo sapiens) (Q969F8 whole entry, looked up): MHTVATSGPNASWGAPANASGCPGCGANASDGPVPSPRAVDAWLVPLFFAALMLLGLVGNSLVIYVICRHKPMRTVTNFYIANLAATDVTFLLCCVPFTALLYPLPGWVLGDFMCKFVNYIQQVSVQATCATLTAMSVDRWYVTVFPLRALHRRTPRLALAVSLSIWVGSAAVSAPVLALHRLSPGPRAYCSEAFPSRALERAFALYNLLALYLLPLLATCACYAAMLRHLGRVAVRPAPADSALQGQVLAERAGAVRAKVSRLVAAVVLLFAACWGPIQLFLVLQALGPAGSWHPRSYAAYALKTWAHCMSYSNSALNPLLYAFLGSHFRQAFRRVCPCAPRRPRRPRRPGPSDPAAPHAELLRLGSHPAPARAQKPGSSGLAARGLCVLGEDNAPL
Sequence of Gonadotropin-releasing hormone receptor (Homo sapiens) (P30968 whole entry, looked up): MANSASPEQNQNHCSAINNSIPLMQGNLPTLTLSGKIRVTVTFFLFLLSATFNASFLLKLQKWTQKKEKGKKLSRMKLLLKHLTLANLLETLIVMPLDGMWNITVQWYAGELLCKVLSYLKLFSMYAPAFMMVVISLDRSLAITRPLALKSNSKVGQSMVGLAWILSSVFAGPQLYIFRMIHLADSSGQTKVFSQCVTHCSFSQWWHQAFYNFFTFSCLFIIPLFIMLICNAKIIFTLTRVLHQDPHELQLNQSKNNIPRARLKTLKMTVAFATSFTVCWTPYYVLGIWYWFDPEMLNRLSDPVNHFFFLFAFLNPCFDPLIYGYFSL
Sequence of Muscarinic acetylcholine receptor M1 (Homo sapiens) (P11229 whole entry, looked up): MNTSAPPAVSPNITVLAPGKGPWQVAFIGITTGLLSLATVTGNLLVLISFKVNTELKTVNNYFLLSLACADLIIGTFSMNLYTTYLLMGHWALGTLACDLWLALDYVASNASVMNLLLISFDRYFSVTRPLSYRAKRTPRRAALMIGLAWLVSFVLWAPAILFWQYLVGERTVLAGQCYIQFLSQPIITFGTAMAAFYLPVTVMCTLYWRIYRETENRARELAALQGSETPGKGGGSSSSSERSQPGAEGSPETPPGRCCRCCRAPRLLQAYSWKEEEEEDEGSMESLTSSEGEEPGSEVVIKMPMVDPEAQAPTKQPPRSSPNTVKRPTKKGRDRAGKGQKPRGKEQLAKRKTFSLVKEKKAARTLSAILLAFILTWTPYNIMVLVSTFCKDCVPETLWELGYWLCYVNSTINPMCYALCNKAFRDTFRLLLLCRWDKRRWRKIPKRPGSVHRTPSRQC
Sequence of Beta-2 adrenergic receptor (Homo sapiens) (P07550 whole entry, looked up): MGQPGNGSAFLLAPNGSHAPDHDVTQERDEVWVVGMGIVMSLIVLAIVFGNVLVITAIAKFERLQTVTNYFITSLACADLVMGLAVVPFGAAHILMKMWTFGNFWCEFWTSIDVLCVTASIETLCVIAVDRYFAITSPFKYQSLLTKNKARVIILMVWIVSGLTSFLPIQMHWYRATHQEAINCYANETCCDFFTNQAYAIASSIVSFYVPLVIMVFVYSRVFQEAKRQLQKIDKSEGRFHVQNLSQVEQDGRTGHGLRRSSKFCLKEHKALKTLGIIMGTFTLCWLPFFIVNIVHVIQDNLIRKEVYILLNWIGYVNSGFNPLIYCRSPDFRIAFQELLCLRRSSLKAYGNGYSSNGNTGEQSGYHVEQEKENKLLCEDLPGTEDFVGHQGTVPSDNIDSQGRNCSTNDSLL

In the case of `C/C=C(C)/C=C/C=C(C)C`, the Potency result in test [1], in [3], in test [4], in test [5], in test [6] and in test [7] was “inactive” in each case. The Potency entry in test [8], in test [9], in [10], in [11], in test [12] and in test [13] was “inactive” each time. Also, the Potency entry in test [14], in [15], in [16], in test [17], in test [18] and in test [19] was “inactive” throughout. The Potency in [2] was 60.4 µM (active) and 54.5 µM (active).
For `CN(C)c1nc(N(C)C)nc(N(C)C)n1`, the Potency result in test [1], in test [3], in test [4], in test [5], in test [6] and in [7] was “inactive” each time. Further, the Potency entry in [8], in [9], in test [10], in test [15], in test [16] and in test [17] was “inactive” each time. The Potency entry in [18] and in test [19] was “inactive” throughout. Also, the Potency in [2] is 3.94 µM (active) and inactive.
As to `COc1ccc(C(=O)c2ccccc2)c(O)c1`, the Potency entry in test [1], in test [3], in test [4], in [5], in test [6] and in test [20] was “inactive” throughout. Besides, the Potency entry in test [8], in [9], in [10], in test [11], in test [12] and in [13] was “inactive” in each case. For the same compound, the Potency result in [14], in test [16], in [17], in [18] and in test [19] was “inactive” in each case. Further, the Potency entry in [2] was “inactive and 54.5 µM (active)”.
`Cc1cc(C(C)(C)C)c(O)c(C(C)(C)C)c1`: the Potency result in [1], in test [3], in [4], in test [5], in test [6] and in [7] was “inactive” each time. Moreover, the Potency result in test [8], in [9], in test [10], in test [11], in test [12] and in [13] was “inactive” each time. For the same compound, the Potency result in test [14], in test [15], in [16], in test [17], in [18] and in [19] was “inactive” each time. In test [2], the Potency is 24.4 µM (active) and 48.6 µM (active).
On to `O=C(O)c1ccc2c(c1)C(=O)OC2=O`, for which the Potency result in test [1], in test [2], in test [3], in test [4], in test [5] and in [6] was “inactive” each time. The Potency result in test [7], in test [8], in test [9], in [10], in test [11] and in test [12] was “inactive” in each case. Also, the Potency result in test [13], in test [14], in test [15], in test [16], in test [17] and in test [18] was “inactive” throughout. For the same compound, in test [19], the Potency entry was “inactive”.
Turning to `CCCCCCCCC(=O)O`, the Potency entry in test [1], in [2], in test [3], in test [4], in test [5] and in [7] was “inactive” each time. Also, the Potency result in test [20], in test [10], in test [11], in [12], in [13] and in [14] was “inactive” each time. For the same compound, the Potency entry in test [16], in test [17], in [18] and in test [19] was “inactive” in each case. Besides, the Potency in test [6] is 39.5 µM (active).
In the case of `Cc1ccc(S(=O)(=O)NCl)cc1`, the Potency result in [1], in test [2], in test [3], in test [4], in test [5] and in test [6] was “inactive” each time. Moreover, the Potency entry in test [20], in test [8], in [9], in test [10], in test [11] and in [12] was “inactive” each time. The Potency result in test [13], in test [14], in test [15], in test [16], in [17] and in test [18] was “inactive” in each case.
